Structures can show the parent of a compound that is named as a salt.
Key:
Conditions in all cases: incubation time: 27 h, anaerobic, 37 °C;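 for the amine columns active = adjusted P below 0.05 in both replicates with a change the same way and a mean fold change under 0.8 or over 1.25; inactive = the rest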
[1] = test system: Clostridium sporogenes DSM 1664; assay: growth (OD595) fold change vs plate DMSO controls (fold change (ratio)); higher = more growth
In short: (§1)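 The reported measure is growth: the fold change against the median of DMSO controls on the plate. Absorbance at 595 nm from anaerobic 96-well mGAM cultures grown for 27 h at 37 °C was blank-subtracted, corrected for background with 20 µM compound solutions in water, and converted to OD with a calibration factor of 5. Fold changes above 1.5 appear as NA, and values are the mean of 2 biological replicates.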

Escherichia coli IAI1 [2] = assay: as above
In short: as §1

[3] = test system: Klebsiella aerogenes DSM 30053; assay: as above
In short: as §1

[4] = test system: Ruminococcus gnavus DSM 108212; assay: as above
In short: as §1

[5] = test system: Klebsiella aerogenes DSM 30053; assay: fold change of Histamine concentration vs plate DMSO controls (fold change (ratio)); higher = more amine produced, active = hit call of the paper (significant change in both replicates, either direction)
In short: (§2)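 Anaerobic mGAM cultures of four gut bacterial strains were grown at 37 °C for 27 h in 80 µL wells, starting at OD 0.1 before 1:1 dilution. Compounds were at 20 µM final (sweeteners 50 µM). Whole cultures were extracted with cold acetonitrile/methanol containing 0.1% formic acid and centrifuged. Amines were quantified by LC–triple-quadrupole MS (dynamic MRM) against external calibration curves and drift-corrected within batch. Each value is the fold change versus plate DMSO controls, averaged over 2 biological replicates.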

[6] = test system: Clostridium sporogenes DSM 1664; assay: fold change of Tryptamine concentration vs plate DMSO controls (fold change (ratio)); higher = more amine produced, active = hit call of the paper (significant change in both replicates, either direction)
In short: as §2

[7] = test system: Ruminococcus gnavus DSM 108212; assay: as above
In short: as §2

Escherichia coli IAI1 [8] = assay: fold change of Putrescine concentration vs plate DMSO controls (fold change (ratio)); higher = more amine produced, active = hit call of the paper (significant change in both replicates, either direction)
In short: as §2

[9] = test system: Klebsiella aerogenes DSM 30053; assay: as above
In short: as §2

Escherichia coli IAI1 [10] = assay: fold change of Cadaverine concentration vs plate DMSO controls (fold change (ratio)); higher = more amine produced, active = hit call of the paper (significant change in both replicates, either direction)
In short: as §2

[11] = test system: Klebsiella aerogenes DSM 30053; assay: as above
In short: as §2

[12] = test system: Ruminococcus gnavus DSM 108212; assay: fold change of 2-Phenylethylamine concentration vs plate DMSO controls (fold change (ratio)); higher = more amine produced, active = hit call of the paper (significant change in both replicates, either direction)
In short: as §2

Compound | growth [1] | growth (Escherichia coli IAI1 [2]) | growth [3] | growth [4] | fold change of Histamine concentration [5] | fold change of Tryptamine concentration [6] | fold change of Tryptamine concentration [7] | fold change of Putrescine concentration (Escherichia coli IAI1 [8]) | fold change of Putrescine concentration [9] | fold change of Cadaverine concentration (Escherichia coli IAI1 [10]) | fold change of Cadaverine concentration [11] | fold change of 2-Phenylethylamine concentration [12]
COc1cnc(NS(=O)(=O)c2ccc(N)cc2)nc1 [Sulfameter] (20 µM) | 0.997 | 0.976 | 0.981 | 1.35 | 1.01 (inactive) | 0.945 (inactive) | 1.03 (inactive) | 1.01 (inactive) | 0.996 (inactive) | 1.03 (inactive) | 0.987 (inactive) | 1.01 (inactive)
CC=C(C)C(=O)OC1C(OC(C)=O)C2(CO)C(O)CC3(C)C(=CCC4C5(C)CCC(OC6OC(C(=O)O)C(OC7OC(CO)C(O)C(O)C7O)C(O)C6OC6OC(CO)C(O)C(O)C6O)C(C)(CO)C5CCC43C)C2CC1(C)C (stereo not drawn) [Beta-Escin] (20 µM) | 0.94 | 1 | 1.01 | 1.01 | 1.01 (inactive) | 0.988 (inactive) | 0.982 (inactive) | 0.986 (inactive) | 0.994 (inactive) | 1.01 (inactive) | 1 (inactive) | 0.953 (inactive)
NC(=O)N1c2ccccc2CC(=O)c2ccccc21 [Oxcarbazepine] (20 µM) | 0.964 | 1.01 | 0.977 | 1 | 1.07 (inactive) | 0.996 (inactive) | 1.02 (inactive) | 1 (inactive) | 1.01 (inactive) | 1.02 (inactive) | 0.994 (inactive) | 1.01 (inactive)
Nc1ccc(/N=N/c2ccccc2)c(N)n1 [Phenazopyridine hydrochloride] (20 µM) | 1.12 | 0.985 | 0.982 | 1.06 | 0.998 (inactive) | 0.991 (inactive) | 1.02 (inactive) | 0.969 (inactive) | 0.986 (inactive) | 1.02 (inactive) | 0.994 (inactive) | 0.969 (inactive)
CCOC(=O)O[C@]1(C(=O)COC(=O)CC)CC[C@H]2[C@@H]3CCC4=CC(=O)C=C[C@]4(C)[C@H]3[C@@H](O)C[C@@]21C [Prednicarbate] (20 µM) | 1.04 | 1.09 | 1.01 | 0.865 | 1.02 (inactive) | 0.97 (inactive) | 1.2 (inactive) | 0.941 (inactive) | 1.03 (inactive) | 1.01 (inactive) | 1.12 (inactive) | 1.41 (inactive)
CC(C)OC(=O)C(C(=O)OC(C)C)=C1SC=CS1 [Malotilate] (20 µM) | 1.09 | 1.07 | 1.08 | 1.16 | 0.94 (inactive) | 0.958 (inactive) | 0.956 (inactive) | 1.07 (inactive) | 1.04 (inactive) | 0.949 (inactive) | 1.02 (inactive) | 0.88 (inactive)
Cc1ccc2c(c1)c1c3n2CCNC3CCC1 (stereo not drawn) [Pirlindole mesylate] (20 µM) | 0.975 | 1.06 | 0.98 | 1 | 0.963 (inactive) | 0.987 (inactive) | 1.05 (inactive) | 1.06 (inactive) | 1 (inactive) | 1.01 (inactive) | 1 (inactive) | 1.08 (inactive)
CCCCOC(=O)c1ccc(O)cc1 [Butylparaben] (20 µM) | 1.09 | 0.963 | 0.965 | 1.01 | 1.01 (inactive) | 0.984 (inactive) | 0.964 (inactive) | 0.939 (inactive) | 0.968 (inactive) | 1.04 (inactive) | 0.984 (inactive) | 0.953 (inactive)
CC1(C)O[C@@H]2C[C@H]3[C@@H]4C[C@H](F)C5=CC(=O)CC[C@]5(C)[C@H]4[C@@H](O)C[C@]3(C)[C@]2(C(=O)CO)O1 [Flurandrenolide] (20 µM) | 0.993 | 1.15 | 0.987 | 1.27 | 0.982 (inactive) | 1.08 (inactive) | 1.16 (inactive) | 1.18 (inactive) | 0.966 (inactive) | 0.954 (inactive) | 1.04 (inactive) | 1.33 (inactive)
CC(C)=CCC1C(=O)N(c2ccccc2)N(c2ccccc2)C1=O [Feprazone] (20 µM) | 1.07 | 0.999 | 1.01 | 1.04 | 0.971 (inactive) | 1.02 (inactive) | 1.01 (inactive) | 1.02 (inactive) | 1.02 (inactive) | 0.996 (inactive) | 1 (inactive) | 1.03 (inactive)
C#C[C@]1(O)CC[C@H]2[C@@H]3CCc4cc(OC)ccc4[C@H]3CC[C@@]21C [Mestranol] (20 µM) | 0.992 | 0.999 | 1.09 | 1.14 | 0.93 (inactive) | 1.04 (inactive) | 0.893 (inactive) | 0.949 (inactive) | 1.01 (inactive) | 1.01 (inactive) | 1.01 (inactive) | 0.831 (inactive)
COc1cc2/c(=N/c3ccc(Br)cc3F)nc[nH]c2cc1OCC1CCN(C)CC1 [Vandetanib] (20 µM) | 1.15 | 1.07 | 1.06 | 0.995 | 1.01 (inactive) | 1.04 (inactive) | 1.11 (inactive) | 0.989 (inactive) | 0.907 (inactive) | 0.992 (inactive) | 1.1 (inactive) | 1.14 (inactive)
Cc1ccc2c(Cl)cc(Cl)c(O)c2n1 [Chlorquinaldol] (20 µM) | 0.726 | 0.915 | 0.929 | 0.448 | 1.12 (inactive) | 0.518 (active) | 0.33 (active) | 1.17 (inactive) | 1.03 (inactive) | 1.32 (inactive) | 0.978 (inactive) | 0.332 (inactive)
Cn1c(=O)c2[nH]cnc2n(C)c1=O [Aminophylline] (20 µM) | 0.81 | 0.991 | 0.955 | 0.972 | 0.965 (inactive) | 1.06 (inactive) | 0.972 (inactive) | 1.17 (inactive) | 1.02 (inactive) | 1.01 (inactive) | 1 (inactive) | 0.939 (inactive)
Cc1onc(-c2c(F)cccc2Cl)c1C(=O)N[C@@H]1C(=O)N2[C@@H]1SC(C)(C)[C@@H]2C(=O)O [Flucloxacillin sodium] (20 µM) | 0 | 1.02 | 0.993 | 0 | 0.99 (inactive) | 0.0254 (active) | 0.0375 (active) | 1.01 (inactive) | 1.02 (inactive) | 1.07 (inactive) | 1.02 (inactive) | 0.0397 (active)
CS(=O)(=O)c1ccc([C@@H](O)[C@@H](CO)NC(=O)C(Cl)Cl)cc1 [Thiamphenicol] (20 µM) | 0.937 | 0.551 | 0.468 | 0.18 | 0.0658 (active) | 0.738 (active) | 0.141 (active) | 0.321 (active) | 0.426 (active) | 1.17 (inactive) | 0.957 (inactive) | 0.145 (active)
O=C(C1CCCCC1)N1CC(=O)N2CCc3ccccc3C2C1 (stereo not drawn) [Praziquantel] (20 µM) | 1.01 | 0.975 | 0.99 | 0.82 | 1.06 (inactive) | 0.989 (inactive) | 1.03 (inactive) | 0.947 (inactive) | 1.02 (inactive) | 1.02 (inactive) | 0.978 (inactive) | 0.992 (inactive)
CC[C@H](C)[C@H](NC(=O)[C@H](Cc1ccc(O)cc1)NC(=O)[C@@H](NC(=O)[C@H](CCCN=C(N)N)NC(=O)[C@@H](N)CC(=O)O)C(C)C)C(=O)N[C@@H](Cc1cnc[nH]1)C(=O)N1CCC[C@H]1C(=O)N[C@@H](Cc1ccccc1)C(=O)O [Angiotensin II (Human) Trifluoroacetic acid salt] (20 µM) | 1.02 | 1.03 | 0.987 | 0.979 | 1.01 (inactive) | 1.07 (inactive) | 1.09 (inactive) | 0.966 (inactive) | 0.983 (inactive) | 0.934 (inactive) | 0.994 (inactive) | 1.14 (inactive)
NC(=O)c1cn(Cc2c(F)cccc2F)nn1 [Rufinamide] (20 µM) | 0.904 | 0.974 | 1.01 | 0.922 | 0.998 (inactive) | 0.969 (inactive) | 1.02 (inactive) | 0.999 (inactive) | 0.995 (inactive) | 0.98 (inactive) | 0.985 (inactive) | 1.02 (inactive)
CC(C)NNC(=O)c1ccncc1 [Iproniazide phosphate] (20 µM) | 1.05 | 1.13 | 1.09 | 1.06 | 0.977 (inactive) | 1.06 (inactive) | 1 (inactive) | 1.13 (inactive) | 1.01 (inactive) | 0.987 (inactive) | 1 (inactive) | 0.994 (inactive)
C[N+](C)(CCOc1ccccc1)Cc1ccccc1.O=C([O-])c1cc2ccccc2cc1O [Bephenium hydroxynaphthoate] (20 µM) | 0.816 | 0.99 | 0.976 | 0.995 | 1.04 (inactive) | 1.16 (inactive) | 1.04 (inactive) | 0.854 (inactive) | 0.99 (inactive) | 1.51 (active) | 0.992 (inactive) | 1.06 (inactive)
CCCCN(CCCC)CCC(O)c1cc2c(Cl)cc(Cl)cc2c2cc(C(F)(F)F)ccc12 (stereo not drawn) [Halofantrine hydrochloride] (20 µM) | 1.1 | 1.23 | 1.03 | 1.16 | 0.895 (inactive) | 1.01 (inactive) | 0.756 (active) | 1.17 (inactive) | 0.964 (inactive) | 0.955 (inactive) | 1.01 (inactive) | 0.92 (inactive)
Cc1ncc(C[n+]2csc(CCO)c2C)c(N)n1 [Thiamine hydrochloride] (20 µM) | 0.972 | 0.961 | 1.01 | 1.14 | 0.968 (inactive) | 1.06 (inactive) | 0.914 (inactive) | 1.01 (inactive) | 0.998 (inactive) | 1.01 (inactive) | 1.01 (inactive) | 0.868 (inactive)
CC(=O)SCC(Cc1ccccc1)C(=O)NCC(=O)OCc1ccccc1 (stereo not drawn) [Racecadotril] (20 µM) | 1.06 | 1 | 0.986 | 0.929 | 0.978 (inactive) | 0.941 (inactive) | 1.01 (inactive) | 0.991 (inactive) | 0.991 (inactive) | 0.985 (inactive) | 0.999 (inactive) | 0.954 (inactive)
